Data reported in PubChem BioAssay AID1159580 (chemical genetic matrix, 2015).
About 2,000 (36%) of roughly 5,500 compounds were called active. Roughly 18% stayed inconclusive and do not appear here. Cut-off read from the data, not from the text of the source: active = normalized growth mostly below about 0.91 (no sharp cut-off); inconclusive = no clear call, values can overlap the other calls; inactive = mostly above about 0.92. Some of the results follow.

Assay: chemical genetic growth profiling, strain panel (AID 1159580);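 note: tested at 20 µM; growth read once vehicle control cultures reached saturation at 30 °C; 1 = growth at the plate median or of vehicle wells; lower values mean less growth of the strain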
Conditions: growth OD

Measured: normalized growth

CC(=O)O[C@H]1C[C@@H](OC(C)=O)C(C)(C)C2CC(=O)[C@]3(C)C(CC[C@@]4(C)[C@H](C(=O)O)OC(=O)C5OC543)[C@]21C (stereo partly specified)
inactive: S. cerevisiae deletion strains, locus YJR066W, strain TOR1, active compounds read low 0.96 | S. cerevisiae deletion strains, locus YKL009W, strain mrt4, active compounds read low 0.996 | S. cerevisiae deletion strains, locus YKL068W, active compounds read low 0.988 | S. cerevisiae deletion strains, locus YKL085W, strain MDH1 (second series), active compounds read low 1 | S. cerevisiae deletion strains, locus YKL085W, strain MDH1, active compounds read low 1 | S. cerevisiae deletion strains, locus YKL160W, strain elf1, active compounds read low 0.99 | S. cerevisiae deletion strains, locus YKL190W, strain CNB1, active compounds read low 0.987 | S. cerevisiae deletion strains, locus YKR001C, strain vps1, active compounds read low 1.01 | S. cerevisiae deletion strains, locus YKR026C, strain gcn3, active compounds read low 1 | S. cerevisiae deletion strains, locus YKR091W, strain srl3, active compounds read low 0.978 | S. cerevisiae deletion strains, locus YLL001W, strain dnm1, active compounds read low 1 | S. cerevisiae deletion strains, locus YLL026W, active compounds read low 0.981 | S. cerevisiae deletion strains, locus YLL041C, strain sdh2, active compounds read low 0.989 | S. cerevisiae deletion strains, locus YLR027C, strain aat2, active compounds read low 1 | S. cerevisiae deletion strains, locus YLR039C, strain RIC1, active compounds read low 1.06 | S. cerevisiae deletion strains, locus YLR058C, strain SHM2, active compounds read low 0.985 | S. cerevisiae deletion strains, locus YLR102C, strain apc9, active compounds read low 1 | S. cerevisiae deletion strains, locus YLR113W, strain HOG1, active compounds read low 0.968 | S. cerevisiae deletion strains, locus YLR221C, strain rsa3, active compounds read low 1.01 | S. cerevisiae deletion strains, locus YLR258W, strain gsy2, active compounds read low 0.995 | S. cerevisiae deletion strains, locus YLR262C, strain YPT6 (second series), active compounds read low 0.978 | S. cerevisiae deletion strains, locus YLR262C, strain YPT6, active compounds read low 1.05 | S. cerevisiae deletion strains, locus YLR268W, strain sec22, active compounds read low 0.954 | S. cerevisiae deletion strains, locus YLR320W, strain mms22, active compounds read low 1.02 | S. cerevisiae deletion strains, locus YLR342W, strain FKS1 (second series), active compounds read low 0.972 | S. cerevisiae deletion strains, locus YLR342W, strain FKS1, active compounds read low 1.01 | S. cerevisiae deletion strains, locus YLR357W, strain rsc2, active compounds read low 1 | S. cerevisiae deletion strains, locus YLR370C, strain arc18, active compounds read low 0.981 | S. cerevisiae deletion strains, locus YLR371W, strain rom2, active compounds read low 0.985 | S. cerevisiae deletion strains, locus YLR384C, strain iki3, active compounds read low 0.998 | S. cerevisiae deletion strains, locus YLR418C, strain cdc73, active compounds read low 1.07 | S. cerevisiae deletion strains, locus YML016C, strain PPZ1, active compounds read low 0.976 | S. cerevisiae deletion strains, locus YML032C, strain rad52, active compounds read low 0.981 | S. cerevisiae deletion strains, locus YML120C, strain ndi1, active compounds read low 0.993 | S. cerevisiae deletion strains, locus YML124C, strain tub3, active compounds read low 0.989 | S. cerevisiae deletion strains, locus YMR058W, strain fet3, active compounds read low 0.982 | S. cerevisiae deletion strains, locus YMR078C, strain ctf18, active compounds read low 0.975 | S. cerevisiae deletion strains, locus YMR125W, strain sto1, active compounds read low 0.98 | S. cerevisiae deletion strains, locus YMR129W, active compounds read low 0.976 | S. cerevisiae deletion strains, locus YMR205C, strain PFK2, active compounds read low 1.01 | S. cerevisiae deletion strains, locus YMR223W, strain ubp8, active compounds read low 0.993 | S. cerevisiae deletion strains, locus YMR231W, strain pep5, active compounds read low 0.991 | S. cerevisiae deletion strains, locus YMR307W, strain GAS1, active compounds read low 0.984 | S. cerevisiae deletion strains, locus YNL067W, strain RPL9B, active compounds read low 1.04 | S. cerevisiae deletion strains, locus YNL071W, strain lat1, active compounds read low 1.01 | S. cerevisiae deletion strains, locus YNL128W, strain TEP1, active compounds read low 0.951 | S. cerevisiae deletion strains, locus YNL153C, strain GIM3, active compounds read low 1.02 | S. cerevisiae deletion strains, locus YNL183C, strain NPR1, active compounds read low 0.972 | S. cerevisiae deletion strains, locus YNL209W, strain ssb2, active compounds read low 0.982 | S. cerevisiae deletion strains, locus YNL233W, strain BNI4, active compounds read low 1.03 | S. cerevisiae deletion strains, locus YNL248C, strain rpa49, active compounds read low 0.964 | S. cerevisiae deletion strains, locus YNL250W, strain rad50, active compounds read low 0.993 | S. cerevisiae deletion strains, locus YNL271C, strain bni1, active compounds read low 0.996 | S. cerevisiae deletion strains, locus YNL298W, strain CLA4, active compounds read low 0.99 | S. cerevisiae deletion strains, locus YNL307C, strain MCK1, active compounds read low 0.999 | S. cerevisiae deletion strains, locus YNL322C, strain KRE1 (second series), active compounds read low 1.01 | S. cerevisiae deletion strains, locus YNR049C, strain mso1, active compounds read low 0.972 | S. cerevisiae deletion strains, locus YNR052C, strain pop2, active compounds read low 1.03 | S. cerevisiae deletion strains, locus YOL012C, strain htz1 0.975 | S. cerevisiae deletion strains, locus YOL147C, strain pex11, active compounds read low 0.992 | S. cerevisiae deletion strains, locus YOR001W, strain rrp6, active compounds read low 1.01 | S. cerevisiae deletion strains, locus YOR061W, strain CKA2, active compounds read low 0.964 | S. cerevisiae deletion strains, locus YOR069W, strain VPS5, active compounds read low 0.99 | S. cerevisiae deletion strains, locus YOR070C, strain gyp1, active compounds read low 1 | S. cerevisiae deletion strains, locus YOR080W, strain dia2, active compounds read low 0.983 | S. cerevisiae deletion strains, locus YOR083W, strain WHI5, active compounds read low 1.01 | S. cerevisiae deletion strains, locus YOR106W, strain vam3, active compounds read low 0.982 | S. cerevisiae deletion strains, locus YOR136W, strain idh2, active compounds read low 0.985 | S. cerevisiae deletion strains, locus YOR144C, strain elg1, active compounds read low 0.994 | S. cerevisiae deletion strains, locus YOR184W, strain ser1, active compounds read low 0.968 | S. cerevisiae deletion strains, locus YOR231W, strain MKK1, active compounds read low 1.02 | S. cerevisiae deletion strains, locus YOR265W, strain rbl2, active compounds read low 1 | S. cerevisiae deletion strains, locus YOR270C, strain vph1, active compounds read low 1.02 | S. cerevisiae deletion strains, locus YOR290C, strain snf2, active compounds read low 0.969 | S. cerevisiae deletion strains, locus YOR316C, strain cot1, active compounds read low 0.986 | S. cerevisiae deletion strains, locus YPL051W, strain arl3, active compounds read low 0.99 | S. cerevisiae deletion strains, locus YPL078C, strain atp4, active compounds read low 0.985 | S. cerevisiae deletion strains, locus YPL106C, strain sse1, active compounds read low 1 | S. cerevisiae deletion strains, locus YPL240C, strain hsp82, active compounds read low 0.993 | S. cerevisiae deletion strains, locus YPL256C, strain CLN2, active compounds read low 1.01 | S. cerevisiae deletion strains, locus YPR119W, strain clb2, active compounds read low 0.994 | S. cerevisiae deletion strains, locus YPR141C, strain kar3, active compounds read low 0.986 | S. cerevisiae deletion strains, locus YPR163C, strain tif3, active compounds read low 0.998 | S. cerevisiae deletion strains, locus YPR167C, strain met16, active compounds read low 0.988 | S. cerevisiae deletion strains, strain wtn01, active compounds read low 0.983 | S. cerevisiae strains, strain wild type, active compounds read low 0.974
